Assay outcomes deposited in PubChem by National Center for Advancing Translational Sciences (NCATS).
Compounds with a hit are over-represented: about 19% of the library has one in this group of screens.
DT40 TDP1 no CPT: qHTS for Inhibitors of human tyrosyl-DNA phosphodiesterase 1 (TDP1): qHTS in cells in absence of CPT. DT40 Tdp1-/- hTDP1 cells, no CPT, ATP luminescence, 48 h. Potency, µM (doses to about 46.2 µM), for inactives: top-dose activity change, negative = growth inhibition, actives largely listed as inhibitors. 420,000 compounds, 15% hits; also: potency is read from the fitted curve at half-maximal effect; nearly all actives have a fitted effect of over 55% in size
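Chicken DT40 Tdp1-/- cells stably complemented with human TDP1 were seeded at 400 cells/well with DMSO in place of 20 nM camptothecin. After compound pinning, cells grew at least 48 hr at 37 °C; viability read by CellTiter-Glo luminescence.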
HT1080NT lethal: qHTS for induction of synthetic lethality in tumor cells producing 2HG: qHTS for the HT-1080-NT fibrosarcoma cell line; 360,000 compounds, 1.6% hits; AID 686970, 2013; HT-1080-NT fibrosarcoma viability, CellTiter-Glo ATP luminescence, 48 h; Potency, µM (highest dose often 46.1 µM), inactives show at the top dose activity, negative = less viability, actives largely listed as cytotoxic;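 also: NT is the 2HG producing partner of a matched IDH1 knockdown line; potency is read from the fitted curve at half-maximal effect; 0% = DMSO-treated cells and -100% = media-only wells without cells; nearly all actives have a fitted effect of over 55% in size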
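A 48-hour cytotoxicity screen used HT-1080-NT cells plated 2 hours before compound delivery. ATP-based CellTiter-Glo luminescence measured viability, normalized to DMSO and no-cell controls.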
HT1080 IDH1KD tx: qHTS for induction of synthetic lethality in tumor cells producing 2HG: qHTS for the HT-1080-IDH1KD cell line | HT-1080 IDH1 knockdown viability, ATP luminescence, 48 h | Potency, µM (doses to about 46.1 µM), inactives show top-dose activity, negative = toxicity, usual class: cytotoxic | 360,000 compounds, 2% hits;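 also: potency is read from the fitted curve at half-maximal effect; 0% = DMSO wells and -100% = cell-free medium wells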
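Using the IDH1-knockdown HT-1080 line run in the same batch and compound series as the NT line, viability after 48 h at 37 °C was determined by CellTiter-Glo luminescence and expressed as % activity.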
DT40 TDP1 CPT: qHTS for Inhibitors of human tyrosyl-DNA phosphodiesterase 1 (TDP1): qHTS in cells in presence of CPT. chicken DT40 Tdp1-/-;hTDP1 cells + 20 nM CPT, ATP luminescence, 48 h. Potency, µM (highest dose often 46.2 µM), for the others: top-dose activity change, negative = growth inhibition, most hits filed as inhibitors. 420,000 compounds, 12% hits; also: potency is read from the fitted curve at half-maximal effect; nearly all actives have a fitted effect of over 55% in size
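Chicken DT40 Tdp1-/- cells complemented with human TDP1, 400 cells/well, exposed to compounds plus 20 nM camptothecin for at least 48 h at 37 C; viability read as ATP content by CellTiter-Glo luminescence.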
IL1B secr inh: qHTS for Inhibitors of Inflammasome Signaling: IL-1-beta AlphaLISA Primary Screen; activity change, % at 57.5 µM; 360,000 compounds, 4.7% hits; THP-1 LPS/ATP IL-1B secretion, AlphaLISA, 16 h; hits give low values; in the data active = activity change below about -50%; inconclusive = mostly about -30% to -49%
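Secreted IL-1B measured by AlphaLISA bead assay after 16 h compound exposure of THP-1 cells; compounds (final up to 57.5 uM) added 1 h before LPS (250 ng/mL) and ATP (1.25 mM) stimulation; lower signal means less secretion.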
The depositor's hits bear a star; ? = inconclusive; · = no result given; [ ] = remark or other dose. Unless noted, calls follow the shape of the dose curve; as a rule, active = well fitted curve in the direction sought with a large enough effect; inconclusive = small, poorly fitted or top-dose-only effect, or another doubt; inactive = no such curve, though single readings can be large; an effect the other way counts as inactive or inconclusive. Unless noted, % is scaled to controls: 0 for no effect and ±100 for the full control effect.

SMILES	DT40 TDP1 no CPT	HT1080NT lethal	HT1080 IDH1KD tx	DT40 TDP1 CPT	IL1B secr inh
NC(=O)CC(NC(=O)Cc1cccc2ccccc12)c1ccc(N2CCc3ccccc3C2)c([N+](=O)[O-])c1 (centres undefined)	?	-27%	-18%	16µM*	?
N#Cc1ccccc1NC(=O)CN(Cc1ccccc1)Cc1ccccc1	?	-9%	-11%	-7%	-6
COc1ccc(-c2nc3scc(CCNS(=O)(=O)c4ccc(F)cc4C)n3n2)cc1	16µM*	·	·	16µM*	·
O=C1CCCC2=C1C(c1ccncc1)c1c(nc(SCc3ccccc3)[nH]c1=O)N2 (centres undefined)	-16%	1%	3%	-4%	-52*
CC(=O)c1cn(CC(=O)Nc2ccccc2F)c2ccccc12	12µM*	-2%	-6%	18µM*	21
C/C(=N\N1CCN(c2ccccc2)CC1)c1ccncc1	5%	28%	8%	17%	-3
COc1ccccc1C(=O)NC(CCSC)C(=O)NCCCn1nc(C)cc1C (centres undefined)	-6%	-1%	-4%	-6%	-2
N#Cc1cccc(-c2csc(C(O)(c3ccccc3)C(F)(F)F)n2)c1 (centres undefined)	?	?	16µM*	?	4
CCOC(=O)C1(C)Oc2ccccc2C(C(=O)OC)=C1C(=O)OC (centres undefined)	16µM*	8%	1%	?	24
Cc1ccccc1-c1noc(-c2ccc(NCc3cccnc3)c([N+](=O)[O-])c2)n1	2.3µM*	·	·	4.1µM*	·
C=Cc1ccc(Cn2c(C(=O)O)c(CNCc3ccc(F)cc3)c3ccc(C)cc32)cc1	23µM*	·	·	21µM*	·
NC(=O)c1cccc(-c2ccnc3c2CC(C(=O)NCc2cccc(Cl)c2)O3)c1 (centres undefined)	15µM*	?	9.2µM*	16µM*	0
CNc1nc(-c2ccc(C(=O)N(C)C)cc2)nc2ccccc12	-25%	·	·	-13%	·
Cc1ccc(N(CC(=O)Nc2ccc(Br)cc2)S(=O)(=O)c2cccs2)cc1	-23%	·	·	-8%	·
Cc1ccc(-c2c(C(=O)N3CCOCC3)oc(=O)c3ccccc23)cc1	-19%	1%	9%	5%	-3
Cn1c(NCc2cccnc2)nc2cc(-c3cccc(C(F)(F)F)c3)sc2c1=O	?	-6%	12%	?	2
CCOc1cc(NC(=S)NCCCN2CCOCC2)c(OCC)cc1NC(=O)c1cccs1	-25%	2%	6%	5%	0
CCc1cc2c(=O)[nH]c(CC(N)=O)nc2s1	-14%	9%	12%	1%	-66*
Cc1cc2c(cc(C(=O)OC(C(=O)NCc3ccco3)C(C)C)n2C)o1 (centres undefined)	18µM*	-24%	-15%	26µM*	0
CC(C)NC(=O)C1Cc2c(-c3ccc4c(c3)OCO4)ccnc2O1 (centres undefined)	?	0%	2%	?	22
COc1ccccc1CNC(=O)CSc1nc(-c2ccccc2)cn1N	-17%	-3%	1%	?	0
CCCCN(C)S(=O)(=O)c1cc2c(cc1Br)CCN2C(=O)C1CC1	3.7µM*	-1%	-12%	4.1µM*	1
CCOC(=O)C1=C(N)Oc2cc(O)ccc2C1c1ccc(Br)cc1 (centres undefined)	-14%	-20%	0%	-28%	27
COc1ccc(/C=N/NC(=O)c2cc3c(ccc4ccccc43)o2)cc1OC	?	-3%	-17%	?	-7
C=CCN1C(=O)/C(=C2\SC(N3CCOCC3)=NC2=O)c2cc(Br)ccc21	?	15%	8%	23µM*	16
SMILES	DT40 TDP1 no CPT	HT1080NT lethal	HT1080 IDH1KD tx	DT40 TDP1 CPT	IL1B secr inh
CCN1CCN(C(c2cccs2)C(C)NC(=O)c2ccccc2F)CC1 (centres undefined)	0%	?	12%	-3%	77
O=C(CCCCn1c(=O)c2ccccc2n(Cc2cccc(Cl)c2)c1=O)NCc1ccc2c(c1)OCO2	12µM*	·	·	?	·
COC(=O)CCSc1cc(NCCCOC(C)=O)c([N+](=O)[O-])c2nonc12	5µM*	·	·	5µM*	·
CCc1ccc(OCCCCn2c(CCNC(=O)C3CCCCC3)nc3ccccc32)cc1	10µM*	·	·	7.1µM*	·
COc1ccccc1NC(=O)CC(=O)Nc1ccccc1OC	-5%	0%	13%	14%	51
COC(=O)CN(c1ccccc1)S(=O)(=O)c1cc(Br)ccc1OC	0%	10%	2%	-3%	17
Nc1cnn(Cc2ccccc2F)c1	21µM*	?	?	?	16
COc1cc([N+](=O)[O-])cc(/C=N/NC(=O)C(O)(c2ccccc2)c2ccccc2)c1O	?	?	?	4.1µM*	-7
O=C(N/N=C(\c1ccccc1)c1cccnc1)c1ccc(O)cc1	13%	5%	8%	-17%	-12
O=C1C(=O)N(Cc2ccc(Cl)c(Cl)c2)c2ccccc21	1.9µM*	·	·	2.7µM*	·
O=C(CN1C(=O)COc2ccc(S(=O)(=O)N3CCOCC3)cc21)NCc1ccccn1	6%	-1%	9%	-3%	5
CCOC(=O)c1c[nH]c2cc(OCC(C)C)c(OCC(C)C)cc2c1=O	-11%	·	·	-4%	·
S=C1NC2=C(CCC/C2=C\c2ccc(Cl)cc2)C(c2ccc(Cl)cc2)N1 (centres undefined)	23µM*	?	-23%	?	-26
O=C(c1cccc(S(=O)(=O)N2CCOCC2)c1)N(Cc1ccco1)Cc1cccs1	?	0%	2%	?	1
COc1ccc(NS(=O)(=O)c2cccc(NC(=O)c3ccc(Cl)nc3)c2)cc1	3.3µM*	1.6µM*	6.5µM*	1.2µM*	-9
O=C1C(=O)N(C/C=C/c2ccccc2)c2ccccc21	0.58µM*	?	?	0.92µM*	29
COc1ccc(NC(=O)Cn2nc(C)c([N+](=O)[O-])c2C)cn1	-5%	20%	3%	-5%	21
Oc1ccccc1-n1c(-c2ccccc2)ccc1-c1ccccc1	-25%	?	?	?	-80*
Cc1ccc(C)c(CSc2c(C(C)C)cnc3c2c(=O)n(C)c(=O)n3C)c1	?	·	·	18µM*	·
COc1ccc(N2CCN(C(=O)c3cccc(Cn4cc(Cl)cn4)c3)CC2)cc1	23µM*	0%	-21%	?	-4
